The values below come from PubChem BioAssay AID485317 (Broad Institute, 2010).

Screen size: about 290,000 compounds; about 11,000 (3.8%) were called active.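 The calls were made as follows: active = mean replicate inhibition above about 79%, with every replicate also reaching it (limit read from the data); inconclusive = only one of the two criteria met; inactive = mean below limit and not every replicate reaching it.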 Shown is part of a subset that was picked to be rich in actives.

This test deals with FAD-linked sulfhydryl oxidase ALR (Homo sapiens) (UniProt P55789). The experiment in a line: ALR-catalysed DTT oxidation blockers – biochemical, H2O2 detection, HRP-luminol luminescence, single point, primary screen (AID 485317). To be noted: purified ALR, stronger effect = higher value, concentration not given here.
Sequence of FAD-linked sulfhydryl oxidase ALR (Homo sapiens) (P55789 whole entry, looked up): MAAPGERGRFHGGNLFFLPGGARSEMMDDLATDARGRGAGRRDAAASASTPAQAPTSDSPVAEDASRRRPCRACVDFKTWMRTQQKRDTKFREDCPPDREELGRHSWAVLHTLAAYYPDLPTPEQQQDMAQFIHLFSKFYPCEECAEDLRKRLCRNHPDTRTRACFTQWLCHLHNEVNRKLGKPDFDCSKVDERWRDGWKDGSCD
In the case of `Cc1c(C(C)CCCO)oc(=O)c2c1Oc1c(C)c(C(C)C[C@@H](C)O)oc(=O)c1C2` (some centres undefined), the inhibition (usually the drop in the measured response relative to a control, in per cent) is -3.12% (inactive).

Turning to `CCC(O)C1CCN(Cc2cn(-c3ccc(OC)cc3)nc2-c2cccc(F)c2)CC1` (centres undefined), the inhibition is -36.1% (inactive). As for `CCOc1ccc(/C=N/Nc2nncc(-c3ccccc3)n2)cc1OC`, the figure is -1.74% (inactive). As for `Cc1noc(NS(=O)(=O)c2ccc(NC(=O)C34CCC(CC3)C4)cc2)c1C`, the figure is 6.47% (inactive). As for `O=C1/C(=C\c2cccnc2)CN(Cc2ccccc2)C/C1=C\c1cccnc1`, the figure is 96.1% (active); as for `C=CCNC(=O)COc1coc(CN2CCN(Cc3ccccc3)CC2)cc1=O`, -3.07% (inactive). For the compound `O=C(NCCc1ccc(F)cc1)c1ccc2nccnc2c1`, the inhibition is -6.27% (inactive). Regarding `CC1CCCCC1NC(=O)CSc1nnc(-c2ccncc2)n1CCCN(C)C` (centres undefined), the inhibition is -3.25% (inactive). For `Cc1ccc(Sc2cc(C(=O)c3ccccc3C(=O)O)ccc2[N+](=O)[O-])cc1`, the inhibition is 97.5% (active). In the case of `CC1CCN(C2=NC(=O)/C(=C/c3ccc(O)cc3)S2)CC1`, the inhibition is 98.6% (active).

For the compound `COc1ccc(-c2csc(Nc3ccccn3)n2)cc1`, the inhibition is 32.2% (inactive).

For `Cc1ccccc1NC(=O)CSC1=NCCN1`, the inhibition was 99.1% (active). As for `COc1ccc(-c2cc(=O)c3c(O)cc(O[C@@H]4O[C@H](CO[C@@H]5O[C@@H](C)[C@H](O)[C@@H](O)[C@H]5O)[C@@H](O)[C@H](O)[C@H]4O)cc3o2)cc1O`, the figure is 2.46% (inactive); as for `COc1ccccc1-c1sc2ccccc2c1-c1ccc(Br)nc1`, -3.77% (inactive). For the compound `COC(=O)CN1C(=O)C(O)=C(C(C)=O)C1c1ccc([N+](=O)[O-])cc1` (centres undefined), the inhibition was -8.67% (inactive). As for `Cc1ccc(NNC(=O)c2c(F)cccc2Cl)cc1Cl`, the figure is 98.7% (active); as for `Cc1noc(C)c1NC(=O)Nc1cccc2c1O[C@H](CN(C)S(=O)(=O)c1c(C)noc1C)[C@@H](C)CN([C@H](C)CO)C2=O`, 1.87% (inactive). As to `Cc1c(C)n2c(SCC(=O)NC3CCCC3)nnc2[nH]c1=O`, the inhibition is 2.18% (inactive). As for `Cn1cccc1C(=O)OCC(=O)NCCc1ccccc1`, the inhibition was 5.56% (inactive). As for `Nc1ccc(-c2sc(N)nc2-c2ccccc2)cc1`, the figure is 99% (active); as for `C=CC[C@H](CC(=O)N(CCO)Cc1ccccc1)C(=O)N[C@@H](COC(=O)[C@@H](CC=C)Cc1ccc(F)cc1)Cc1ccccc1`, -4.83% (inactive); as for `COc1ccc(C2=NN(c3ccccc3)C(c3cccs3)C2)cc1` (centres undefined), -4.89% (inactive). As for `Cc1ccc(C(=O)OCC(=O)N2CCCCCC2)cc1S(=O)(=O)N1CCOCC1`, the figure is -22.6% (inactive); as for `O=C(NCCCN1CCOCC1)c1cnn2c(-c3ccccc3)cc(-c3ccccc3)nc12`, 94.1% (active); as for `CC(C)Oc1ccccc1C(=O)NC(CO)C(=O)O` (centres undefined), 2.33% (inactive). In the case of `CCOc1ccc(NC(=O)CN(C)C(=O)Cn2c(=O)cnc3ccccc32)cc1OCC`, the inhibition is -5.33% (inactive). To `COc1cccc(NC(=O)CSc2nccn(-c3ccc4c(c3)OCCO4)c2=O)c1` belongs 98.6% (active). Consider `CCOc1ccc(/C=N/NC(=O)C(C)Sc2ccccn2)cc1OCC` (centres undefined), for which the inhibition was -8.94% (inactive). Take `O=C(CCNC(=O)c1ccc(Br)cc1)NCC(c1ccco1)N1CCCCC1` (centres undefined): the inhibition is 1.52% (inactive). As for `CCn1c(SCC(=O)Nc2ccc(OC)c(OC)c2)nnc1-c1c[nH]c2ccccc12`, the figure is -15.3% (inactive); as for `C#CCOc1ccc(/C=C2/C(=O)NN(c3ccccc3)C2=O)cc1OC`, 66.4% (inactive); as for `CCCCN1C(=O)/C(=C2/Sc3ccc(Cl)cc3N2CC)SC1=S`, -23.2% (inactive). Take `CCCCn1c(N)c(N(CC(C)C)C(=O)c2cccc(S(=O)(=O)N3CC(C)OC(C)C3)c2)c(=O)[nH]c1=O` (centres undefined): the inhibition was -2.1% (inactive). For the compound `COc1cc(C(=O)NCc2nnc(SCC(=O)c3ccc(Cl)cc3)o2)cc(OC)c1OC`, the inhibition was -31.3% (inactive). As for `S=c1[nH]nc(CSCc2ccc(Cl)cc2Cl)n1-c1ccccc1`, the figure is 1.91% (inactive); as for `CCOc1ccc(-n2c(SCC(=O)Nc3cc(C(=O)O)ccc3Cl)nc3ccccc3c2=O)cc1`, -3.41% (inactive); as for `CCOC(=O)c1sc(NC(=O)CSc2nc(O)c(Cc3ccccc3)c(=O)[nH]2)nc1C`, 98.6% (active). `O=C(CCCOc1ccccc1)NNC(=O)c1ccc(Cl)cc1`: the inhibition was 3.44% (inactive). To `CC(C)c1nc(SCC(=O)Nc2cccc(C(=O)O)c2)c2c3c(sc2n1)CCCC3` belongs 98.2% (active); to `COc1ccc(C(=O)Nc2cc(S(=O)(=O)N3CCCC3)ccc2Cl)cc1`, 0.959% (inactive). For `CCCCNC(=O)N(O)C1N(/N=C/c2ccc(N(C)C)cc2)C(=S)SC1(C)C` (centres undefined), the inhibition is 98.8% (active). On to `Cc1ccc(S(=O)(=O)Nc2nc(C)cc(-n3nc(C)cc3C)n2)cc1`, for which the inhibition is 7.83% (inactive). Turning to `CCOc1ccc(/C=C/C(=O)OCC(=O)c2ccccc2OC)cc1OC`, the inhibition was 1.49% (inactive). To `Cn1cccc1C(=O)NNC(=O)COc1ccc(Br)cc1` belongs -4.16% (inactive). On to `CCC(CO)Oc1cc(NCc2ccccc2)c2ncn(C3CCCC3)c2c1` (centres undefined), for which the inhibition was 15.4% (inactive). Regarding `COc1ccccc1C(=O)Nc1nc2nc(-c3ccccc3)cc(=O)n2[nH]1`, the inhibition is 97.8% (active). As to `COc1cc(-c2n[nH]c(=S)n2Cc2ccccc2)cc(OC)c1OC`, the inhibition was 68.8% (inactive). To `O=C(NCc1ccccc1CN1CCCC1)C1CCN(S(=O)(=O)c2ccc(Cl)cc2)CC1` belongs 2.81% (inactive); to `CCOC(=O)C1CCCN(C(=O)c2ccc(C)c(S(=O)(=O)N3CCCCC3)c2)C1` (centres undefined), -0.131% (inactive). Turning to `O=C(c1ccc(N2CCOCC2)c([N+](=O)[O-])c1)N1CCN(c2ccccc2F)CC1`, the inhibition was 0.595% (inactive). Take `O=C(O)c1ccccc1C(=O)Nc1ccccc1[N+](=O)[O-]`: the inhibition is -2.15% (inactive).

Regarding `O=S(=O)(ON(c1ccccc1)S(=O)(=O)c1ccccc1)c1ccccc1`, the inhibition was -14.1% (inactive). For `Nc1ccccc1/C=N\N=C/c1ccccc1N`, the inhibition is -2.8% (inactive). As for `Nc1nc(-c2ccccc2)cc(-c2ccccc2)n1`, the figure is -2.58% (inactive); as for `Cc1cc(N2CCOCC2)nc(-c2ccc(Br)cc2)n1`, -3.64% (inactive); as for `Cc1c(C(=O)Nc2ccccn2)oc2ccc(Br)cc12`, 1.89% (inactive). As for `COc1ccc(C2(O)C(=O)Nc3ccccc32)cc1` (centres undefined), the figure is -1.7% (inactive). As for `Cc1ccc(CS(=O)(=O)c2ncc(Cl)c(C(=O)Nc3nnc(C)s3)n2)cc1`, the figure is 97.5% (active); as for `CC1(C)CC(=O)C=C(Nc2ccccc2)C1`, 3.81% (inactive).
